CYP2C9 inh: inhibitors of human CYP2C9; P11712; CYP2C9 Supersomes, luciferin-H conversion, luminescence; inhibition, % at 5 µM; actives 20% (n = 96,000); AID 777;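 active = blocking of liver enzyme CYP2C9 beyond about 50% at 5 µM, limit read from the data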
sEH inh: inhibitors of human soluble epoxide hydrolase. inhibition, % at 2 µM. recombinant human sEH enzymatic activity assay. actives 0.34% (n = 91,000). P34913; in the data active = inhibition above about 80%
CYP2C19 inh: blocks human cytochrome P450 2C19; inhibition, % at 5 µM; CYP2C19 Supersomes, luciferin-H EGE luminescence, 30 min; P33261; actives 21% (n = 96,000); AID 778;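 active = CYP2C19 inhibition above a set limit at 5 µM in the primary screen, cut at about 50% in these data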;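 note: plate controls were negative control wells for no effect and 2.5 mM tranylcypromine positive control for full effect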
Target sequence (P33261 whole entry, looked up): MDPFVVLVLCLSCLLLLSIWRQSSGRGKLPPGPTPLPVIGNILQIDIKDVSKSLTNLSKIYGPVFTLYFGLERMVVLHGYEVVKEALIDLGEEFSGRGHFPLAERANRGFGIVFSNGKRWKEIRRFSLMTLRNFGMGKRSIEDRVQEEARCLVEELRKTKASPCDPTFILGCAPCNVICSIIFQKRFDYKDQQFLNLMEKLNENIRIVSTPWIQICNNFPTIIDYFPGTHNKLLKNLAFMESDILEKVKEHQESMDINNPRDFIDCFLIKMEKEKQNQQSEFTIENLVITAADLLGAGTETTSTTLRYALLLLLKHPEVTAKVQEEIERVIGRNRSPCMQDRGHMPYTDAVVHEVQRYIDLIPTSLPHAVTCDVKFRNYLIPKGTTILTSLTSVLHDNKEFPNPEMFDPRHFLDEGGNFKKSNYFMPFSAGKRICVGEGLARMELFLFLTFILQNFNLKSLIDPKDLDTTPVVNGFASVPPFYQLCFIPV
CYP2C19 activ: increases human CYP2C19 enzyme activity | activation factor at 5 µM | recombinant CYP2C19, luciferin-H EGE luminescence; active compounds read high; 0 = fully inhibited enzyme, 1 = untreated enzyme | 96,000 tested, under 10 active | P33261;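 active = activation factor of at least 2 at 5 µM in the primary screen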;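 note: 0 = wells with 2.5 mM tranylcypromine and 1 = vehicle-only wells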
sEH act: soluble epoxide hydrolase (human) activation; P34913; purified human sEH enzymatic activity, activator screen; activation, % at 2 µM; actives 0.04% (n = 91,000); AID 717; in the data active = activation above about 37%
CYP2C9 activ: activators of human CYP2C9; AID 1024; actives 1.4% (n = 96,000); recombinant CYP2C9, luciferin-H conversion, luminescence; active compounds read high; factor 1 = untreated enzyme, 0 = blocked; activation factor at 5 µM; P11712;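 active = activation factor of 2 or more for CYP2C9 at a 5 µM dose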;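 note: 0 = sulfaphenazole-blocked wells and 1 = vehicle-only wells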
Starred values were filed as active, the others as inactive. The list is not random: actives were taken first. Their share in the collection is about 27%.

Results for Cc1ccc(Oc2ccc(-c3nc(N)nc(N)n3)cc2)cc1 ?
CYP2C9 inh: 7; sEH inh: 28; CYP2C19 inh: 6; CYP2C19 activ: 0.9; sEH act: -28; CYP2C9 activ: 0.9

How did COc1ccc(NC(=O)CCN2CCN(S(=O)(=O)c3cc(Cl)ccc3Cl)CC2)cc1 do in these assays?
CYP2C9 inh: 15; sEH inh: 16; CYP2C19 inh: 91*; CYP2C19 activ: 0.1; sEH act: -18; CYP2C9 activ: 0.8

What do the screens show for `COc1ccc(-c2nnc(SCC(=O)Nc3ccc(C)cc3)n2C)cc1`?
CYP2C9 inh: 40; sEH inh: -3; CYP2C19 inh: 29; CYP2C19 activ: 0.7; sEH act: 1; CYP2C9 activ: 0.6

What do the screens show for `CCN(CC)S(=O)(=O)c1cccc(C(=O)OCc2cc(=O)n3nc(C)sc3n2)c1`?
CYP2C9 inh: 55*; CYP2C19 inh: 23; CYP2C19 activ: 0.8; CYP2C9 activ: 0.4

Results for CCc1nccn1S(=O)(=O)c1ccc2ccccc2c1 ?
CYP2C9 inh: -72; CYP2C19 inh: 25; CYP2C19 activ: 0.8; CYP2C9 activ: 1.7

How did O=C(NCCc1ccccc1)c1cc(-c2ccc3c(c2)OCO3)on1 do in these assays?
CYP2C9 inh: 21; CYP2C19 inh: 3; CYP2C19 activ: 1; CYP2C9 activ: 0.8

Results for CC(C)c1nc(SCC(=O)Nc2ccc(N3CCOCC3)cc2)c2ccccc2n1 ?
sEH inh: 60; sEH act: -59

Results for O=C(C1CCN(S(=O)(=O)c2cnc[nH]2)CC1)N1CCN(c2ncccn2)CC1 ?
CYP2C9 inh: -16; sEH inh: -15; CYP2C19 inh: -17; CYP2C19 activ: 1.2; sEH act: 14; CYP2C9 activ: 1.2

Results for c1ccc(CCn2nnnc2C(c2cccs2)N2CCN(Cc3ccc4c(c3)OCO4)CC2)cc1 (centres undefined) ?
CYP2C9 inh: 52*; CYP2C19 inh: 56*; CYP2C19 activ: 0.4; CYP2C9 activ: 0.5

What do the screens show for `CCOc1ccc(NC(=O)CC2C(=O)N(c3ccccc3)C(=O)N2Cc2ccccn2)cc1` (centres undefined)?
CYP2C9 inh: 24; sEH inh: -11; CYP2C19 inh: 33; CYP2C19 activ: 0.7; sEH act: 11; CYP2C9 activ: 0.8

What do the screens show for `CCSc1nnc(NC(=O)Cc2ccc(OC)c(S(=O)(=O)N3CCOCC3)c2)s1`?
CYP2C9 inh: 30; sEH inh: -10; CYP2C19 inh: -4; CYP2C19 activ: 1; sEH act: 10; CYP2C9 activ: 0.7

How did CCOC(=O)N1CCN(C(=O)c2ccc(N3CCCC3=O)cc2)CC1 do in these assays?
CYP2C9 inh: 2; CYP2C19 inh: 0; CYP2C19 activ: 1; CYP2C9 activ: 1

What do the screens show for `CCC(c1nnnn1Cc1ccco1)N1CCN(C(=O)c2ccco2)CC1` (centres undefined)?
CYP2C9 inh: 9; CYP2C19 inh: -8; CYP2C19 activ: 1.1; CYP2C9 activ: 0.9

Results for C=CCSc1nnc2c(n1)OC(c1c(C)[nH]n(-c3ccccc3)c1=O)Nc1ccccc1-2 (centres undefined) ?
CYP2C9 inh: 72*; sEH inh: 9; CYP2C19 inh: 8; CYP2C19 activ: 0.9; sEH act: -11; CYP2C9 activ: 0.3

Results for CCCC1C2C(=O)N(c3ccccc3OC)C(=O)C2ON1c1ccccc1 (centres undefined) ?
CYP2C9 inh: 70*; sEH inh: -12; CYP2C19 inh: 95*; CYP2C19 activ: 0.1; sEH act: 12; CYP2C9 activ: 0.3

What do the screens show for `COc1ccc(NCc2ccc(OC)c(OC)c2)cc1`?
CYP2C9 inh: 14; CYP2C19 inh: 73*; CYP2C19 activ: 0.3; CYP2C9 activ: 0.9

Results for N#Cc1ccsc1NC(=O)COc1ccc(-c2nnco2)cc1 ?
CYP2C9 inh: 95*; CYP2C19 inh: 78*; CYP2C19 activ: 0.2; CYP2C9 activ: 0

What do the screens show for `CCOC(=O)CC1C(=O)NCCN1S(=O)(=O)c1ccc(Cl)cc1` (centres undefined)?
CYP2C9 inh: -8; sEH inh: -5; CYP2C19 inh: 13; CYP2C19 activ: 0.9; sEH act: 8; CYP2C9 activ: 1.1

What do the screens show for `CCN1C(=O)/C(=C2\SC(=S)N(CCCOC)C2=O)c2ccccc21`?
CYP2C9 inh: 52*; sEH inh: 5; CYP2C19 inh: 3; CYP2C19 activ: 1; sEH act: -5; CYP2C9 activ: 0.5

What do the screens show for `Cn1c(NCCCO)nc2c1c(=O)n(Cc1ccccc1F)c(=O)n2C`?
CYP2C9 inh: 0; sEH inh: 1; CYP2C19 inh: -12; CYP2C19 activ: 1.1; sEH act: 1; CYP2C9 activ: 1

Results for CN(C)C=Nc1ncc2c3ccccc3n(Cc3ccccc3)c2c1C#N ?
CYP2C9 inh: 23; CYP2C19 inh: -2; CYP2C19 activ: 1; CYP2C9 activ: 0.8

Results for Cc1ccc2oc(-c3cccc(NC(=O)c4ccc(Br)o4)c3C)nc2c1 ?
CYP2C9 inh: 27; sEH inh: 12; CYP2C19 inh: 14; CYP2C19 activ: 0.9; sEH act: -10; CYP2C9 activ: 0.7

Results for COC(=O)CSc1nc(-c2ccc(C)cc2)c2c(c1C#N)CCCC2 ?
CYP2C9 inh: 55*; sEH inh: 2; CYP2C19 inh: 45; CYP2C19 activ: 0.5; sEH act: 0; CYP2C9 activ: 0.4

Results for Cc1c(C(=O)NCc2ccccc2)oc2ccc(S(=O)(=O)N3CCC4(CC3)OCCO4)cc12 ?
CYP2C9 inh: 55*; sEH inh: 1; CYP2C19 inh: 30; CYP2C19 activ: 0.7; sEH act: 0; CYP2C9 activ: 0.5

Results for CCC(NC(=O)c1cccc(Cn2cc([N+](=O)[O-])cn2)c1)c1ccc(C(C)C)cc1 (centres undefined) ?
CYP2C9 inh: 96*; sEH inh: 6; CYP2C19 inh: 44; CYP2C19 activ: 0.6; sEH act: -4; CYP2C9 activ: 0

How did Cc1ccc(Cl)cc1NC(=O)c1cccc(OC(F)F)c1 do in these assays?
CYP2C9 inh: 31; sEH inh: -11; CYP2C19 inh: 55*; CYP2C19 activ: 0.4; sEH act: 13; CYP2C9 activ: 0.7

Results for N#Cc1cn(CCOc2ccccc2F)c2ccccc12 ?
CYP2C9 inh: 100*; sEH inh: 3; CYP2C19 inh: 98*; CYP2C19 activ: 0; sEH act: -1; CYP2C9 activ: 0

How did O=C(CSc1nnc(-c2ccccc2)o1)Nc1ccccc1F do in these assays?
CYP2C9 inh: 29; CYP2C19 inh: 57*; CYP2C19 activ: 0.4; CYP2C9 activ: 0.7

Source: PubChem (several laboratories)
